Measured values reported in article PMC5540273 (PLoS ONE, 2017).

Experiments:
Conditions in all cases: concentration: 1 μM,replicates: in singlicate; n = 1
[1] = test system: T1, ASK2
T1 construct: gene MAP3K6

[2] = test system: AURKA
[3] = test system: AURKB
[4] = test system: AURKC
[5] = test system: AXL
[6] = test system: T2, BIKE
T2 construct: gene BMP2K

[7] = test system: BLK
[8] = test system: BMPR1A
[9] = test system: BMPR1B
[10] = test system: BMPR2
[11] = test system: BMX
[12] = test system: BRAF
[13] = test system: T3, BRK
T3 construct: gene PTK6

[14] = test system: BRSK1
[15] = test system: BRSK2
[16] = test system: BTK
[17] = test system: BUB1
[18] = test system: CAMK1B
[19] = test system: CAMK1D
[20] = test system: CAMK1G
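Also: KINOMEscan kinase panel screen.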

CC(=O)Nc1ccc(-c2cc3ncnc(SCC(=O)O)c3s2)cc1
%Inh [1]: 0%
%Inh [2]: 4%
%Inh [3]: 97.1%
%Inh [4]: 32%
%Inh [5]: 36%
%Inh [6]: 19%
%Inh [7]: 0%
%Inh [8]: 8%
%Inh [9]: 0%
%Inh [10]: 7%
%Inh [11]: 0%
%Inh [12]: 4%
%Inh [13]: 0%
%Inh [14]: 28%
%Inh [15]: 3%
%Inh [16]: 0%
%Inh [17]: 47%
%Inh [18]: 0%
%Inh [19]: 0%
%Inh [20]: 19%

CSc1nccc(-c2c(-c3ccc(F)cc3)ncn2CCCN2CCOCC2)n1.Cl [SB-217146]
%Inh [1]: 0%
%Inh [2]: 7%
%Inh [3]: 35%
%Inh [4]: 0%
%Inh [5]: 0%
%Inh [6]: 0%
%Inh [7]: 0%
%Inh [8]: 0%
%Inh [9]: 4%
%Inh [10]: 39%
%Inh [11]: 0%
%Inh [12]: 4%
%Inh [13]: 0%
%Inh [14]: 0%
%Inh [15]: 0%
%Inh [16]: 0%
%Inh [17]: 14%
%Inh [18]: 0%
%Inh [19]: 12%
%Inh [20]: 0%

Cl.Nc1n[nH]c2cc(-c3ccccn3)ccc12 [GSK2189892]
%Inh [1]: 0%
%Inh [2]: 0%
%Inh [3]: 8%
%Inh [4]: 0%
%Inh [5]: 0%
%Inh [6]: 32%
%Inh [7]: 22%
%Inh [8]: 0%
%Inh [9]: 0%
%Inh [10]: 0%
%Inh [11]: 12%
%Inh [12]: 0%
%Inh [13]: 32%
%Inh [14]: 0%
%Inh [15]: 0%
%Inh [16]: 0%
%Inh [17]: 0%
%Inh [18]: 0%
%Inh [19]: 25%
%Inh [20]: 0%

COc1cc2c(Nc3ccc(NC(=O)c4ccccc4)cc3)ncnc2cc1OCCCN1CCOCC1 [GSK301329]
%Inh [1]: 20%
%Inh [2]: 94.5%
%Inh [3]: 95.6%
%Inh [4]: 70%
%Inh [5]: 55%
%Inh [6]: 28%
%Inh [7]: 96.7%
%Inh [8]: 0%
%Inh [9]: 0%
%Inh [10]: 0%
%Inh [11]: 7%
%Inh [12]: 0%
%Inh [13]: 77%
%Inh [14]: 20%
%Inh [15]: 0%
%Inh [16]: 0%
%Inh [17]: 10%
%Inh [18]: 9%
%Inh [19]: 35%
%Inh [20]: 9%

CCCC(=O)Nc1n[nH]c2ncccc12 [SB-601436]
%Inh [1]: 0%
%Inh [2]: 0%
%Inh [3]: 18%
%Inh [4]: 0%
%Inh [5]: 18%
%Inh [6]: 9%
%Inh [7]: 19%
%Inh [8]: 0%
%Inh [9]: 0%
%Inh [10]: 17%
%Inh [11]: 28%
%Inh [12]: 7%
%Inh [13]: 0%
%Inh [14]: 0%
%Inh [15]: 0%
%Inh [16]: 0%
%Inh [17]: 0%
%Inh [18]: 0%
%Inh [19]: 3%
%Inh [20]: 0%

Cn1ccc2ncnc(Oc3ccc(NC(=O)Nc4cccc(C(F)(F)F)c4)c(F)c3)c21
%Inh [1]: 0%
%Inh [2]: 5%
%Inh [3]: 88%
%Inh [4]: 65%
%Inh [5]: 87%
%Inh [6]: 18%
%Inh [7]: 22%
%Inh [8]: 0%
%Inh [9]: 0%
%Inh [10]: 0%
%Inh [11]: 1%
%Inh [12]: 62%
%Inh [13]: 0%
%Inh [14]: 0%
%Inh [15]: 2%
%Inh [16]: 30%
%Inh [17]: 0%
%Inh [18]: 0%
%Inh [19]: 12%
%Inh [20]: 11%

Cn1ccc2ncnc(Oc3ccc(NC(=O)Nc4cccc(C(F)(F)F)c4)c(Cl)c3)c21
%Inh [1]: 0%
%Inh [2]: 0%
%Inh [3]: 51%
%Inh [4]: 29%
%Inh [5]: 75%
%Inh [6]: 0%
%Inh [7]: 6%
%Inh [8]: 15%
%Inh [9]: 0%
%Inh [10]: 0%
%Inh [11]: 15%
%Inh [12]: 46%
%Inh [13]: 5%
%Inh [14]: 0%
%Inh [15]: 0%
%Inh [16]: 0%
%Inh [17]: 0%
%Inh [18]: 16%
%Inh [19]: 16%
%Inh [20]: 1%

CC(C)S(=O)(=O)N1CCN(Cc2ccc3c(c2)nc(NC(=O)c2ccsc2)n3C[C@H](O)c2ccccc2)CC1 [GW635815]
%Inh [1]: 0%
%Inh [2]: 8%
%Inh [3]: 0%
%Inh [4]: 37%
%Inh [5]: 97.7%
%Inh [6]: 57%
%Inh [7]: 65%
%Inh [8]: 15%
%Inh [9]: 0%
%Inh [10]: 50%
%Inh [11]: 10%
%Inh [12]: 0%
%Inh [13]: 8%
%Inh [14]: 0%
%Inh [15]: 0%
%Inh [16]: 0%
%Inh [17]: 13%
%Inh [18]: 0%
%Inh [19]: 12%
%Inh [20]: 19%

FC(F)(F)c1cc(Br)cc(Nc2nccc(-c3cnn4ncccc34)n2)c1 [GW810578]
%Inh [1]: 25%
%Inh [2]: 9%
%Inh [3]: 16%
%Inh [4]: 16%
%Inh [5]: 3%
%Inh [6]: 29%
%Inh [7]: 0%
%Inh [8]: 8%
%Inh [9]: 7%
%Inh [10]: 0%
%Inh [11]: 10%
%Inh [12]: 0%
%Inh [13]: 0%
%Inh [14]: 0%
%Inh [15]: 0%
%Inh [16]: 0%
%Inh [17]: 16%
%Inh [18]: 29%
%Inh [19]: 5%
%Inh [20]: 18%

COC(=O)c1cccc(NC(=O)NC2CCN(c3ccnc(NCc4ccc(F)cc4)n3)CC2)c1 [GSK1379860]
%Inh [1]: 4%
%Inh [2]: 0%
%Inh [3]: 0%
%Inh [4]: 13%
%Inh [5]: 9%
%Inh [6]: 13%
%Inh [7]: 24%
%Inh [8]: 0%
%Inh [9]: 0%
%Inh [10]: 9%
%Inh [11]: 11%
%Inh [12]: 2%
%Inh [13]: 10%
%Inh [14]: 0%
%Inh [15]: 0%
%Inh [16]: 0%
%Inh [17]: 21%
%Inh [18]: 67%
%Inh [19]: 0%
%Inh [20]: 0%

CN1CCN(CCNc2nc3cc(Oc4ccc(NC(=O)Nc5cc(C(F)(F)F)ccc5F)cc4)ccc3[nH]2)CC1.Cl.Cl [GW768504]
%Inh [1]: 0%
%Inh [2]: 9%
%Inh [3]: 22%
%Inh [4]: 13%
%Inh [5]: 82%
%Inh [6]: 0%
%Inh [7]: 14%
%Inh [8]: 12%
%Inh [9]: 0%
%Inh [10]: 0%
%Inh [11]: 0%
%Inh [12]: 0%
%Inh [13]: 0%
%Inh [14]: 0%
%Inh [15]: 6%
%Inh [16]: 0%
%Inh [17]: 0%
%Inh [18]: 0%
%Inh [19]: 0%
%Inh [20]: 4%

Cc1cccc(-c2nc(Nc3ccncc3)c3sccc3n2)n1 [GW869641]
%Inh [1]: 29%
%Inh [2]: 48%
%Inh [3]: 43%
%Inh [4]: 30%
%Inh [5]: 33%
%Inh [6]: 13%
%Inh [7]: 15%
%Inh [8]: 4%
%Inh [9]: 82%
%Inh [10]: 37%
%Inh [11]: 11%
%Inh [12]: 36%
%Inh [13]: 6%
%Inh [14]: 0%
%Inh [15]: 7%
%Inh [16]: 58%
%Inh [17]: 54%
%Inh [18]: 16%
%Inh [19]: 24%
%Inh [20]: 7%

Cn1ccc2ncnc(Oc3ccc(NC(=O)Nc4cnn(C(C)(C)C)c4)c(Cl)c3)c21
%Inh [1]: 9%
%Inh [2]: 23%
%Inh [3]: 44%
%Inh [4]: 52%
%Inh [5]: 76%
%Inh [6]: 19%
%Inh [7]: 32%
%Inh [8]: 17%
%Inh [9]: 6%
%Inh [10]: 9%
%Inh [11]: 0%
%Inh [12]: 77%
%Inh [13]: 0%
%Inh [14]: 0%
%Inh [15]: 12%
%Inh [16]: 0%
%Inh [17]: 0%
%Inh [18]: 9%
%Inh [19]: 0%
%Inh [20]: 0%

COc1cccc(OC)c1C(=O)Nc1cccc(-c2nn3ccccc3c2-c2ccnc(Nc3cccc(F)c3)n2)c1 [GSK361065]
%Inh [1]: 0%
%Inh [2]: 32%
%Inh [3]: 0%
%Inh [4]: 70%
%Inh [5]: 30%
%Inh [6]: 0%
%Inh [7]: 41%
%Inh [8]: 9%
%Inh [9]: 21%
%Inh [10]: 0%
%Inh [11]: 21%
%Inh [12]: 17%
%Inh [13]: 19%
%Inh [14]: 0%
%Inh [15]: 16%
%Inh [16]: 0%
%Inh [17]: 11%
%Inh [18]: 0%
%Inh [19]: 13%
%Inh [20]: 0%

COc1cc2nccc(Nc3ccc(Oc4ccccc4)cc3)c2cc1OC.Cl [GI261656]
%Inh [1]: 0%
%Inh [2]: 22%
%Inh [3]: 17%
%Inh [4]: 0%
%Inh [5]: 10%
%Inh [6]: 6%
%Inh [7]: 99.2%
%Inh [8]: 0%
%Inh [9]: 0%
%Inh [10]: 7%
%Inh [11]: 36%
%Inh [12]: 0%
%Inh [13]: 96.1%
%Inh [14]: 0%
%Inh [15]: 0%
%Inh [16]: 93.3%
%Inh [17]: 31%
%Inh [18]: 23%
%Inh [19]: 2%
%Inh [20]: 0%

C[C@@H](Oc1cc(-n2cnc3ccc(-c4ccncc4)cc32)sc1C(N)=O)c1ccccc1Cl [GSK483724]
%Inh [1]: 0%
%Inh [2]: 0%
%Inh [3]: 19%
%Inh [4]: 50%
%Inh [5]: 32%
%Inh [6]: 92.9%
%Inh [7]: 31%
%Inh [8]: 0%
%Inh [9]: 0%
%Inh [10]: 3%
%Inh [11]: 27%
%Inh [12]: 8%
%Inh [13]: 25%
%Inh [14]: 24%
%Inh [15]: 20%
%Inh [16]: 0%
%Inh [17]: 41%
%Inh [18]: 8%
%Inh [19]: 21%
%Inh [20]: 21%

CNC(=O)c1ccccc1Nc1nc(Nc2cccc(CS(C)(=O)=O)c2)ncc1C.O=CO [GSK1520489]
%Inh [1]: 13%
%Inh [2]: 100%
%Inh [3]: 99.9%
%Inh [4]: 96.8%
%Inh [5]: 100%
%Inh [6]: 99.2%
%Inh [7]: 99.6%
%Inh [8]: 0%
%Inh [9]: 99.9%
%Inh [10]: 99.3%
%Inh [11]: 97.2%
%Inh [12]: 59%
%Inh [13]: 99.7%
%Inh [14]: 65%
%Inh [15]: 79%
%Inh [16]: 95.4%
%Inh [17]: 88%
%Inh [18]: 14%
%Inh [19]: 40%
%Inh [20]: 29%
